According to PubChem BioAssay AID1159580 (chemical genetic matrix, 2015):
Values joined by “and” are separate entries in the source; they are usually repeats but may differ in a detail not shown here. Equal values may be shown once. Out of some 5,500 compounds screened, about 2,000 (36%) were called active. About 18% were inconclusive and are not listed. No stated cut-off is given here; in the data, active means normalized growth mostly below about 0.91 (no sharp cut-off); inconclusive means no clear call, values can overlap the other calls; inactive means mostly above about 0.92. Some of the results follow.

Assay: chemical genetic growth profiling, strain panel (AID 1159580);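 further: tested at 20 µM; growth read once vehicle control cultures reached saturation at 30 °C; 1 = growth at the plate median or of vehicle wells; lower values mean less growth of the strain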
Settings: S. cerevisiae deletion strains, growth OD

Measured: normalized growth

CNC(C)(C)Cc1ccccc1
inactive: locus YAL013W, strain DEP1, hits give low values 1.01 | locus YAL021C, strain ccr4, hits give low values 0.997 | locus YAL026C, strain drs2, hits give low values 1.01 | locus YAL030W, strain snc1, hits give low values 1.01 | locus YBL061C, strain skt5, hits give low values 1.02 | locus YBR009C, strain hhf1, hits give low values 1.02 | locus YBR021W, strain FUR4, hits give low values 1.01 | locus YBR023C, strain chs3, hits give low values 1.02 | locus YBR171W, strain sec66, hits give low values 1.02 | locus YBR229C, strain ROT2, hits give low values 1.01 | locus YBR231C, strain swc5, hits give low values 1.02 | locus YBR279W, strain paf1, hits give low values 1.01 | locus YCL011C, strain gbp2, hits give low values 1.02 | locus YCL016C, strain dcc1, hits give low values 1.02 | locus YCL029C, strain bik1, hits give low values 1 | locus YCL061C, strain MRC1, hits give low values 1.01 | locus YCL069W, strain vba3, hits give low values 1.01 | locus YCR088W, strain abp1, hits give low values 1.01 | locus YDL005C, strain med2, hits give low values 1.02 | locus YDL035C, strain GPR1, hits give low values 1.02 | locus YDL040C, strain nat1, hits give low values 1.01 | locus YDL074C, strain BRE1, hits give low values 0.988 | locus YDL101C, strain DUN1, hits give low values 1.01 | locus YDL134C, strain PPH21, hits give low values 1.02 | locus YDL185W, strain tfp1, hits give low values 1.01 | locus YDL192W, strain arf1, hits give low values 1 | locus YDR001C, strain nth1, hits give low values 1 | locus YDR069C, strain doa4, hits give low values 1.02 | locus YDR101C, strain arx1, hits give low values 1.02 | locus YDR137W, strain rgp1, hits give low values 0.958 | locus YDR150W, strain NUM1, hits give low values 1 | locus YDR159W, strain sac3, hits give low values 1 | locus YDR162C, strain NBP2, hits give low values 1.02 | locus YDR195W, strain ref2 1.02 | locus YDR297W, strain sur2, hits give low values 1.02 | locus YDR318W, strain mcm21, hits give low values 1.02 | locus YDR334W, strain swr1, hits give low values 0.991 | locus YDR335W, strain msn5, hits give low values 1.01 | locus YDR388W, hits give low values 1.01 | locus YDR392W, strain spt3, hits give low values 1.01 | locus YDR502C, strain sam2, hits give low values 0.993 | locus YEL003W, strain gim4, hits give low values 1.01 | locus YEL037C, strain rad23, hits give low values 1.01 | locus YEL061C, strain CIN8 (second series), hits give low values 1 | locus YEL061C, strain CIN8, hits give low values 1 | locus YER015W, strain faa2, hits give low values 1.02 | locus YER016W, strain bim1, hits give low values 1.01 | locus YER110C, hits give low values 0.999 | locus YER111C, strain swi4, hits give low values 0.988 | locus YER155C, strain BEM2 (second series), hits give low values 0.996 | locus YER155C, strain BEM2, hits give low values 1.01 | locus YER167W, strain BCK2, hits give low values 1.03 | locus YFR010W, strain ubp6, hits give low values 1.02 | locus YGL078C, strain dbp3, hits give low values 0.998 | locus YGL086W, strain mad1, hits give low values 0.997 | locus YGL167C, strain pmr1, hits give low values 1.01 | locus YGL173C, strain kem1, hits give low values 1.02 | locus YGL227W, strain vid30, hits give low values 1.02 | locus YGL240W, strain doc1, hits give low values 1.02 | locus YGL248W, strain PDE1, hits give low values 0.996 | locus YGL253W, strain hxk2, hits give low values 1.03 | locus YGR078C, strain PAC10, hits give low values 0.994 | locus YGR135W, strain pre9, hits give low values 1.03 | locus YGR252W, strain gcn5, hits give low values 1 | locus YHR013C, strain ard1, hits give low values 1.04 | locus YHR027C, strain rpn1, hits give low values 1.02 | locus YHR030C, strain SLT2, hits give low values 1.01 and 1.04 | locus YHR079C, strain IRE1 (second series), hits give low values 1 | locus YHR079C, strain IRE1, hits give low values 1.04 | locus YHR094C, strain hxt1, hits give low values 1 | locus YHR129C, strain ARP1, hits give low values 1.01 | locus YHR142W, strain chs7, hits give low values 1.01 | locus YHR200W, strain rpn10, hits give low values 1.01 | locus YIL066C, strain RNR3, hits give low values 1 | locus YIL073C, strain SPO22, hits give low values 1.06 | locus YIL125W, strain kgd1, hits give low values 0.996 | locus YIR030C, strain dcg1, hits give low values 1.01 | locus YJL092W, strain hpr5, hits give low values 1.01 | locus YJL095W, strain BCK1 (second series), hits give low values 1.01 | locus YJL095W, strain BCK1, hits give low values 0.99 and 1.04 | locus YJL115W, strain asf1, hits give low values 1.01 | locus YJL129C, strain trk1, hits give low values 0.983 | locus YJL134W, strain LCB3, hits give low values 1.01 | locus YJL154C, strain vps35, hits give low values 1 | locus YJL164C, strain tpk1, hits give low values 1.02 | locus YJL166W, strain qcr8, hits give low values 1.02 | locus YJL168C, strain set2, hits give low values 1 | locus YJL187C, strain SWE1 (second series), hits give low values 0.986 | locus YJL187C, strain SWE1, hits give low values 1.02
